# Experimental data published in PubChem BioAssay.
# Activity calls are given as the source filed them. How the calls were made is not given here.
# System: Aerobactin synthetase IucA (Klebsiella pneumoniae hvKP1)
# Assay: IucA enzyme inhibition, primary screen, biochemical, Spectrum library (AID 1346200);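 further: 100% = wells without compound and 0% = wells lacking enzyme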
# Conditions: malachite green pyrophosphate, A620, at 8 µM, stronger effect = lower value
row,SMILES,activity remaining
1,O=C(O)CCC(=O)c1ccc(-c2ccccc2)cc1,115% (inactive)
2,Nc1ccc(S(=O)(=O)c2ccc(N)cc2)cc1,109% (inactive)
3,CC1(C)CC[C@]2(C)CC[C@]3(C)C(=CCC4[C@@]5(C)CC[C@H](O)C(C)(C)C5CC[C@]43C)C2C1 (stereo not given in full),121% (inactive)
4,CC(C)NCC(O)c1ccc(O)c(O)c1 (stereo not given),82.7% (inactive)
5,C=CC(N)CCC(=O)O (stereo not given),119% (inactive)
6,CC(=O)O[C@@H]1CC[C@@]2(C)C(C[C@@H](OC(C)=O)[C@@]3(C)C4=CC(=O)O[C@@H](c5ccoc5)[C@]4(C)CCC23)C1(C)C (stereo not given in full),121% (inactive)
7,CCCCCC1C(=O)CCC1CC(=O)O (stereo not given),93.2% (inactive)
8,COC(=O)[C@@H]1OC(=O)C2OC23[C@@]1(C)CCC1[C@]2(C)C(C[C@H](O)[C@]13C)C(C)(C)[C@H](OC(C)=O)C[C@@H]2OC(C)=O (stereo not given in full),111% (inactive)
9,CCOc1ccc(NC(C)=O)cc1,97.1% (inactive)
10,O=C(O)CCCN1C(=O)c2cccc3cccc(c23)C1=O,110% (inactive)
11,CC1(C)CC[C@]2(C(=O)O)CC[C@]3(C)C(=CCC4[C@@]5(C)CC[C@@H](O)C(C)(C)C5CC[C@]43C)C2C1 (stereo not given in full),118% (inactive)
12,Cc1cc(/C=C/c2ccc3cc(N(C)C)ccc3[n+]2C)c(C)n1-c1ccccc1,72.1% (inactive)
13,Cc1c(C)c2c(c(C)c1O)CCC(C)(CCCC(C)CCCC(C)CCCC(C)C)O2 (stereo not given),105% (inactive)
14,CC(C)(C)CC(C)(C)c1ccc(OCCOCC[N+](C)(C)Cc2ccccc2)cc1,113% (inactive)
15,CCN(CC)C(=O)c1cccc(C)c1,112% (inactive)
16,O=C(O[C@@H]1Cc2c(O)cc(O)cc2O[C@@H]1c1cc(=O)c(O)c2c(O)c(O)cc([C@H]3Oc4cc(O)cc(O)c4C[C@H]3O)c2c1)c1cc(O)c(O)c(O)c1,106% (inactive)
17,CC[C@H]1CN2CCc3cc(OC)c(OC)cc3C2C[C@@H]1CC1NCCc2cc(OC)c(OC)cc21 (stereo not given in full),118% (inactive)
18,O=C(O)CCCCC1CCSS1 (stereo not given),103% (inactive)
19,NC(=O)c1cc[n+](CC2=C(C(=O)O)N3C(=O)C(NC(=O)C(c4ccccc4)S(=O)(=O)[O-])C3SC2)cc1 (stereo not given),117% (inactive)
20,OC(c1cc(C(F)(F)F)nc2c(C(F)(F)F)cccc12)C1CCCCN1 (stereo not given),120% (inactive)

row,SMILES,activity remaining
1,CC(=O)Oc1ccc(O)cc1,122% (inactive)
2,CC[C@H]1OC(=O)C[C@@H](O)[C@H](C)[C@@H](O[C@@H]2O[C@H](C)[C@@H](O[C@H]3C[C@@](C)(O)[C@@H](O)[C@H](C)O3)[C@H](N(C)C)[C@H]2O)[C@@H](CC=O)C[C@@H](C)C(=O)/C=C/C(C)=C/[C@@H]1CO[C@@H]1O[C@H](C)[C@@H](O)[C@@H](OC)[C@H]1OC,112% (inactive)
3,O=C1c2ccccc2C(=O)c2c(O)c(O)cc(O)c21,118% (inactive)
4,COc1cc(O)c2c(=O)cc(C)oc2c1CC=C(C)C,83.4% (inactive)
5,CC(=O)O[C@@H]1CC2C(C)(C)C(=O)C=C[C@]2(C)C2CC[C@@]3(C)[C@H](c4ccoc4)OC(=O)[C@H]4O[C@]43[C@@]21C (stereo not given in full),104% (inactive)
6,Cc1cc(O)cc(=O)o1,116% (inactive)
7,CCCCN1CCCCC1C(=O)Nc1c(C)cccc1C (stereo not given),103% (inactive)
8,O=C(Oc1cc(O)cc2c1C[C@@H](OC(=O)c1cc(O)c(O)c(O)c1)[C@@H](c1cc(O)c(O)c(O)c1)O2)c1cc(O)c(O)c(O)c1,122% (inactive)
9,C[C@H](CCC(=O)O)[C@H]1CCC2C3C(CC[C@@]21C)[C@@]1(C)CC[C@@H](O)C[C@H]1C[C@H]3O (stereo not given in full),101% (inactive)
10,O=c1c(-c2ccccc2)coc2cc(O)cc(O)c12,109% (inactive)
11,COc1ccc2cc1Oc1ccc(cc1)C[C@H]1c3c(cc4c(c3Oc3cc5c(cc3OC)CCN(C)[C@@H]5C2)OCO4)CCN1C,115% (inactive)
12,C=C1C2CC[C@@]3(C)[C@H](c4ccoc4)OC(=O)C[C@]13O[C@H]1CC(=O)C(C)(C)C(CC(=O)OC)C21C (stereo not given in full),124% (inactive)
13,COC(=O)[C@@H]1OC(=O)C2OC23[C@@]1(C)CCC1[C@@]2(C)CCC(=O)C(C)(C)C2C[C@@H](OC(C)=O)[C@]13C (stereo not given in full),112% (inactive)
14,C=C(C)[C@@H]1CC[C@]2(CO)CC[C@]3(C)[C@H](CCC4[C@@]5(C)CC[C@H](O)C(C)(C)C5CC[C@]43C)C12 (stereo not given in full),93.4% (inactive)
15,O=C(O)CCC(=O)OC[C@@H](NC(=O)C(Cl)Cl)[C@H](O)c1ccc([N+](=O)[O-])cc1,110% (inactive)
16,C=C1CC[C@H](O)C/C1=C/C=C1\CCCC2(C)C1CCC2C(C)CCCC(C)C (stereo not given in full),113% (inactive)
17,OC(CCN1CCCCC1)(c1ccccc1)c1ccccc1,95.4% (inactive)
18,CC(=O)CC(=O)CCC(=O)O,102% (inactive)
19,CNCC[C@H](Oc1cccc2ccccc12)c1cccs1,114% (inactive)
20,COc1cnc(NS(=O)(=O)c2ccc(N)cc2)nc1,113% (inactive)
